The results in this text go back to PubChem BioAssay AID2417 (National Center for Advancing Translational Sciences (NCATS), 2010).

Among all 140,000 compounds or so, about 4,300 (3.1%) were called active. Inconclusive results (about 21%) are left out. This excerpt belongs to a sample that is enriched for actives. Unmarked numbers belong to inactive results.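 How the source made its calls: active means readout at or below -70, meaning at least 70% loss of cells showing the perinucleolar compartment, a nuclear body marking cancer cells; inconclusive means readout between -30 and a set limit; inactive means the rest.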

A short description of the test: High Content Assay for Compounds that inhibit the Assembly of the Perinucleolar Compartment.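 Further: plate controls were DMSO wells for no effect and camptothecin positive control wells for full effect.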 To be noted: PC3M PTB-GFP, PNC prevalence imaging, 16 h; at 10 µM; active compounds read low. The gist of the method:
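PC3M cells stably expressing PTB-GFP, 750–1000 cells/well, treated 16 h at 37 °C with compound (23 nl of library stock), in duplicate. After paraformaldehyde fixation and Hoechst stain, imaged at 20x; PNC prevalence scored by image analysis.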
As for `COc1ccc(N(C(=O)c2ccc(C)cc2)S(=O)(=O)c2cccs2)cc1`, the activity change (PNC), negative = inhibition is 19.1%.

For the molecule `O=c1[nH]cnc2c1c(-c1ccccc1)cn2-c1ccc(F)cc1`, the activity change (PNC), negative = inhibition was -108% (active).

In the case of `CSc1ccc(S(=O)(=O)NC2CCCCC2)cc1`, the activity change (PNC), negative = inhibition is -23.3%.

For `CCCOc1ccc(NC(=O)C2OC3OC(C)(C)OC3C3OC(C)(C)OC23)cc1` (configuration not stated), the activity change (PNC), negative = inhibition was 10.2%.

`Cc1ccc(-c2cn3cc([N+](=O)[O-])ccc3n2)cc1`: the activity change (PNC), negative = inhibition is 19.9%.

For the molecule `O=C(/C=C/c1cnc2ccccc2n1)NC1CCCCCC1`, the activity change (PNC), negative = inhibition was -24.3%.

`Cc1ccc(C)c(NC(=O)CSc2nc3c(oc4ccccc43)c(=O)n2-c2ccccc2)c1`: the activity change (PNC), negative = inhibition is -5.79%.

On to `Cc1ccccc1C1=NC(C(F)(F)F)(C(F)(F)F)c2c(n(-c3ccc(F)cc3)c(=O)[nH]c2=O)N1`, for which the activity change (PNC), negative = inhibition is -9.65%.

As for `CC1Cc2ccccc2N1C(=O)CSc1nnc(-c2ccc(S(=O)(=O)N3CCCC3)cc2)n1C` (configuration not stated), the activity change (PNC), negative = inhibition was -4.26%.

Regarding `O=S(=O)(NCCc1ccncc1)c1ccccc1`, the activity change (PNC), negative = inhibition is 50.6%.

On to `CCCOC(=O)c1[nH]c2c(c1C)C(=O)CC(c1cc(OC)c(OC)c(OC)c1)C2` (configuration not stated), for which the activity change (PNC), negative = inhibition was 10.3%.

For the molecule `CCOC(=O)c1c(C)[nH]c(C(=O)NCc2ccccc2OC)c1C`, the activity change (PNC), negative = inhibition is 4.85%.

Consider `Cc1nn(Cc2ccc(Cl)cc2)c(Cl)c1/C=N/NC(=O)c1cccnc1`, for which the activity change (PNC), negative = inhibition was 35.8%.

Take `O=C1NC(c2ccccc2)=NC1(Nc1ccccn1)C(F)(F)F` (configuration not stated): the activity change (PNC), negative = inhibition is 23.3%.

With `O=C(NCc1cccnc1)c1cn(-c2ccccc2)nc1-c1cccs1`, the activity change (PNC), negative = inhibition was -139% (active).

Consider `FC(F)(F)c1cc(-c2ccco2)nc(N2CCOCC2)n1`, for which the activity change (PNC), negative = inhibition is 27.9%.

Take `COc1cc(/C=C/C(=O)N2c3ccccc3Sc3ccc(C(F)(F)F)cc32)cc(OC)c1OC`: the activity change (PNC), negative = inhibition is -24.5%.

On to `Cc1cc2c(c(=O)n1Cc1ccco1)C(c1ccccc1)C(C#N)=C(N)O2` (configuration not stated), for which the activity change (PNC), negative = inhibition was -6.34%.

As to `C=CCOc1ccc(/C=N/NC(=O)C(C)Sc2ccccn2)cc1OCC` (configuration not stated), the activity change (PNC), negative = inhibition was 17.5%.

As for `COC(=O)c1cc(NC(=O)Cc2ccccc2[N+](=O)[O-])ccc1Cl`, the activity change (PNC), negative = inhibition is -21.5%.

For `Cc1cc(OCCN2CCCC2)cc(C(C)C)c1`, the activity change (PNC), negative = inhibition was 0%.

In the case of `CC(C)C(=O)NC(NC(=S)NC1CCS(=O)(=O)C1)C(Cl)(Cl)Cl` (configuration not stated), the activity change (PNC), negative = inhibition was -100% (active).

`COc1ccccc1N1CCN(Cc2nnnn2CCc2ccccc2)CC1`: the activity change (PNC), negative = inhibition is -5.45%.

In the case of `Cc1c(Cl)c([N+](=O)[O-])nn1CCCC(=O)NC(C)c1ccccc1` (configuration not stated), the activity change (PNC), negative = inhibition was -83.2% (active).

As for `Cc1ccc(CN2CCN(/N=C/c3cccnc3)CC2)c(C)c1`, the activity change (PNC), negative = inhibition is -5.48%.

As to `Cc1cnc(NC(=O)CSc2nnc(-c3ccccc3)n2Cc2ccccc2)s1`, the activity change (PNC), negative = inhibition is -8.74%.

As for `Cc1ccc2[nH]c(C(=O)O)c(NC(=O)c3ccccc3[N+](=O)[O-])c2c1`, the activity change (PNC), negative = inhibition is 17.5%.

Regarding `CCCCOC(=O)c1[nH]c(C)c(C(=O)OC)c1C`, the activity change (PNC), negative = inhibition is -88.2% (active).

Consider `O=S(=O)(c1ccc(F)cc1)N1CCN(C(=S)NCc2ccco2)CC1`, for which the activity change (PNC), negative = inhibition is 8.43%.

Take `Cc1ccc(C(=O)c2c(NC(=O)c3ccccc3)sc(C)c2C)cc1`: the activity change (PNC), negative = inhibition is 71.1%.

On to `O=C1CCCc2nn(-c3ccccc3)nc21`, for which the activity change (PNC), negative = inhibition was -100% (active).

Take `Cc1ccc(S(=O)(=O)NCc2csc(C)n2)c(C)c1`: the activity change (PNC), negative = inhibition was 36.5%.

For the molecule `O=C(Nc1nncs1)c1cccc(S(=O)(=O)N2CCCCC2)c1`, the activity change (PNC), negative = inhibition was -22%.

As for `CC(C)n1c(SCC(=O)Nc2ccccc2N2CCCCC2)nc2c1c(=O)n(C)c(=O)n2C`, the activity change (PNC), negative = inhibition was -24%.

For `Cc1ccc(-c2nc(CS(=O)CC(=O)N3CCN(c4ncccn4)CC3)c(C)o2)cc1` (configuration not stated), the activity change (PNC), negative = inhibition was 11.5%.

On to `COc1ccc(C2=NOC(C(=O)NCc3ccco3)C2)cc1OC` (configuration not stated), for which the activity change (PNC), negative = inhibition is -87% (active).

Turning to `COc1ccccc1N1CCN(CCCCOc2ccc(F)cc2)CC1`, the activity change (PNC), negative = inhibition was 11%.

In the case of `CC1(C)Cc2cccc(OCC(=O)Nc3nccs3)c2O1`, the activity change (PNC), negative = inhibition was -87.8% (active).

Regarding `COCCn1c(C)cc(C(=O)CSc2ncnc3sc4c(c23)CCC4)c1C`, the activity change (PNC), negative = inhibition is -100% (active).

Consider `COc1cc(NC(=O)COC(=O)CSc2ccc3ccccc3c2)c(C)cc1[N+](=O)[O-]`, for which the activity change (PNC), negative = inhibition is 0.296%.

As to `O=C(/C=C/NCc1ccc(F)cc1)c1ccccc1`, the activity change (PNC), negative = inhibition is -6.98%.

In the case of `CC(=O)N1c2ccccc2N(Cc2ccc([N+](=O)[O-])cc2)C(=O)C1(C)C`, the activity change (PNC), negative = inhibition was 13.5%.

As to `CSc1ccccc1NC(=O)c1cc(C2CC2)on1`, the activity change (PNC), negative = inhibition is -108% (active).

Turning to `COc1ccc(C(=O)NNS(=O)(=O)c2ccc(C)cc2)cc1`, the activity change (PNC), negative = inhibition was -23.7%.

Consider `C[C@@H](O)c1nc2ccccc2n1N`, for which the activity change (PNC), negative = inhibition was -14.7%.

For `N#CCOc1ccc(C2=NO[C@@H]3[C@@H]4C[C@@H]([C@H]5C(=O)N(c6ccc7c(c6)OCO7)C(=O)[C@@H]45)[C@H]23)cc1`, the activity change (PNC), negative = inhibition is -91.1% (active).

As for `CCOc1ccccc1Nc1nnc(SCc2ccc(C(=O)OC)o2)s1`, the activity change (PNC), negative = inhibition is 30.2%.
